Screening results from PubChem.
tim23-1 inh: growth inhibitors of tim23-1 mutant yeast, primary screen, luminescence, uHTS; S. cerevisiae tim23-1 growth, BacTiter-Glo luminescence, 24 h; inhibition, % at 20 µM; 330,000 tested, 1.3% active;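 active = growth inhibition of the mutant yeast at or above 50%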;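 note: temperature-sensitive mutant grown at 25 °C; plate controls were DMSO-treated mutant yeast for no effect and medium wells lacking yeast for full effect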
TIM10 inh: growth inhibitors of isogenic TIM10 control yeast, primary screen, counter-screen for tim10-1 yeast inhibitor project, luminescence, uHTS; S. cerevisiae TIM10 strain growth, BacTiter-Glo luminescence, 24 h; inhibition, % at 10 µM; 330,000 tested, 1.4% active; AID 463195, 2010;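 active = inhibition of 40% or more at the single tested concentration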;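 note: wild-type TIM10 isogenic control strain grown at permissive 25 °C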
NALP3 yeast inh: NALP3 inflammasome inhibitors in reconstituted yeast, primary screen, luminescence, uHTS | Yeast reconstituted NLRP3/ASC/caspase-1, beta-gal luminescence, 24 h | 330,000 tested, 0.39% active | AID 2825, 2010 | inhibition, % at 10 µM;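 active = inhibition of 50% or more; inactive = inhibition below 50%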;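 note: plate controls were induced DMSO wells for no effect and uninduced yeast grown without galactose for full effect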
PfHsp90 set2: growth inhibition of PfHsp90-expressing yeast, primary screen, antimalarial PfHsp90 inhibitor project, S. cerevisiae, BacTiter-Glo luminescence, single point, set 2 | inhibition, % at 9.4 µM | BacTiter-Glo ATP, 48 h; yeast lacking PDR1 and PDR3 efflux regulators | 310,000 tested, 0.32% active | AID 504621, 2011;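 active = every replicate shows inhibition above about 80%, whatever the replicate mean, limit read from the data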;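 note: 0% = DMSO neutral controls and 100% = 20 µM radicicol positive controls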
tim10-1 inh: growth inhibitors of tim10-1 mutant yeast, primary screen, luminescence, uHTS; 330,000 tested, 2.2% active; S. cerevisiae tim10-1 ts strain growth, BacTiter-Glo, 24 h; inhibition, % at 20 µM; AID 463190, 2010;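 active = inhibition of at least 40%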;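 note: mutant grown at 25 °C; 0% = DMSO wells with yeast and 100% = wells holding no yeast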
tim10-1 conf: growth inhibitors of tim10-1 mutant yeast, confirmation, single concentration, luminescence, S. cerevisiae | S. cerevisiae tim10-1 ts strain growth, BacTiter-Glo, 24 h | inhibition, % at 20 µM | 7,400 tested, 56% active | shares compounds with tim10-1 inh;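 active = inhibition of yeast growth at or above a set limit in either of two repeat tests at 20 µM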;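 note: tim10-1 mutant grown at permissive 25 °C to find synthetic lethal compounds; 0% = DMSO yeast wells and 100% = medium wells without yeast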
* marks the source's active call; other numbers are inactive results; nt = not tested or not shown. Only some compounds are listed: those with a hit (about 3.7% of all), similar ones and a draw of the others.

SMILES	tim23-1 inh	TIM10 inh	NALP3 yeast inh	PfHsp90 set2	tim10-1 inh	tim10-1 conf
CCn1c(=O)c(C(=O)NNC(=O)c2cccc(Cl)c2)c(O)c2ccccc21	11	4	16	-11	46*	51*
NC(=O)COC(=O)c1ccc(Cl)c(S(=O)(=O)N(Cc2ccccc2)c2ccc(Cl)cc2)c1	28	8	16	-19	41*	32*
N#CCCN(Cc1ccccc1)C(=S)NC(=O)c1ccccc1	33	38	12	-16	40*	28
Cn1ncc(Cl)c1C(=O)Nc1cccc(Cl)c1	29	19	17	nt	47*	27
O=S(=O)(Nc1ccc(S(=O)(=O)Nc2nccs2)cc1)c1ccc2c(c1)OCCO2	13	6	0	nt	18	nt
COc1ccc(C)cc1NC(=O)C(Sc1nnc(-c2ccncc2)n1-c1ccc(Cl)cc1)c1ccccc1 (stereo not given)	25	7	5	2	22	nt
CN(C)CCCN(C(=O)c1ccc(S(=O)(=O)N2CCc3ccccc3C2)cc1)c1nc2c(F)cc(F)cc2s1	23	14	18	-14	42*	35*
N/C(=N\OC(=O)c1cccc2ccccc12)c1ccncc1	28	29	-7	-22	49*	40*
COc1ccc(Cl)cc1N(C(=O)c1ccco1)C(C(=O)NC1CCCC1)c1ccncc1 (stereo not given)	0	12	-6	-46	-6	nt
C=CCOc1ccn(C)c(=O)n1	17	14	7	-9	-13	nt
Cc1cc(C)n(-c2ccc(C(=O)Nc3cccnc3)cc2)n1	1	10	8	-3	-2	nt
O=C(NNC(=S)Nc1ccc(Cl)cc1)c1ccccc1OC(F)F	42	32	14	-16	42*	39*
O=C(COc1ccccc1Br)c1ccc2c(c1)OCO2	12	7	7	-1	19	nt
COc1ccc2nc(S(=O)Cc3ncc(C)c(OC)c3C)[nH]c2c1 (stereo not given)	1	-4	21	-7	10	nt
O=C(/C=C/c1cccnc1)c1ccc(F)c(F)c1	33	18	21	5	40*	26
Cc1ccc(-n2ncc3c(NCc4ccc5c(c4)OCO5)ncnc32)c(C)c1	9	-11	19	8	41*	2
Cc1cccc(-n2ccc(=O)c(C(=O)Nc3ccc(S(=O)(=O)Nc4onc(C)c4C)cc3)n2)c1	6	12	0	-20	1	nt
OC(COc1ccc2cc(Br)ccc2c1)CN1CCN(c2ccccn2)CC1 (stereo not given)	7	39	47	-1	41*	-40
O=C(/C=C/c1cccc(Oc2ccccc2)c1)N1CCOCC1	5	5	12	-2	43*	12
O=C(c1cc(=O)c2ccccc2o1)N1CCN(c2cccc(Cl)c2)CC1	26	5	8	nt	44*	26
COCCNC(=O)c1c[nH]c2ccc(S(=O)(=O)N3CCC4(CC3)OCCO4)cc2c1=O	nt	nt	nt	-6	nt	nt
CN=Cc1nc(-c2ccccc2)oc1O	17	6	15	-10	20	nt
O=C(/C=C/c1ccc2c(c1)OCO2)c1ccco1	24	22	-6	7	17	nt
CCOc1ccc(/C=C/c2c([N+](=O)[O-])c(=O)n(C)c(=O)n2C)cc1	21	-11	34	-11	28	nt
O=C1C2C3C=CC(CO)(O3)C2C(=O)N1c1ccc(-c2ccccc2)cc1 (stereo not given)	43	38	26	nt	95*	97*
SMILES	tim23-1 inh	TIM10 inh	NALP3 yeast inh	PfHsp90 set2	tim10-1 inh	tim10-1 conf
CCOC(=O)c1c(NC(=O)CN2C(=O)NC(C)(c3ccc(OC(F)F)cc3)C2=O)sc(C)c1C (stereo not given)	22	18	21	2	43*	27
COc1ccc(NC(=O)C2CCCCN2S(=O)(=O)c2ccc(F)cc2)c(OC)c1 (stereo not given)	31	34	4	3	44*	29
COc1ccc(C(CCNC(C)c2ccccc2)c2ccc(F)cc2)cc1 (stereo not given)	45	19	29	6	51*	36*
COc1ccccc1N(Cc1cc(=O)[nH]c2ccccc12)C(=O)C(C)C	2	-11	20	7	21	nt
CCOC(=O)c1c(CSc2ccc(C)cc2)n(C)c2cc(Br)c(O)c(CN(C)C)c12	36	37	18	-13	41*	44*
CCOC(=O)n1c(=O)n(Cc2ccc(OC)cc2)c2ccccc21	49	21	4	13	50*	46*
O=C1c2ccccc2S(=O)(=O)c2cc(C(=O)N3CCN(c4ccc(Cl)cn4)CC3)ccc21	47	20	24	6	44*	42*
C/C(=N\Nc1nc(C)cc(-c2ccccc2)n1)c1ccc(F)cc1	5	1	33	-5	5	nt
CC1(C)C(C(=O)OCC(Cl)(Cl)Cl)N2C(=O)C(NC(=O)Cc3ccccc3)C2S1=O (stereo not given)	15	10	-1	2	-4	nt
N#Cc1cccc(-n2c(-c3ccccc3)nnc2-c2ccccc2)c1C#N	42	20	17	-5	46*	35*
CCOc1ccc(OCCC(=O)OCC(=O)N2CCN(S(=O)(=O)c3ccc(C)cc3)CC2)cc1	23	26	14	-6	34	nt
COc1cc(C)c(Br)cc1S(=O)(=O)NCc1cccs1	40	32	-6	-27	40*	32*
CC(=O)c1cccc(NC(=S)NC(=O)Cc2ccccc2)c1	29	27	-2	6	46*	23
CCc1cc(C)cc(OCCOc2ccccc2/C=N/NC(C)=O)c1	27	13	17	-40	6	nt
CC(=O)Nc1scc(C)c1-c1nc2ccccc2s1	7	16	30	-5	21	nt
Clc1cccc(Cl)c1/C=C/c1ccn[nH]1	39	18	-4	-15	55*	40*
C[C@@H]1CN[C@H](CCO)/C1=C\c1ccccc1	nt	nt	nt	0	nt	nt
O=C(Oc1c(CN2CCOCC2)cc(Cl)c2cccnc12)c1ccccc1	42	36	28	6	51*	20
Cc1nc2c([N+](=O)[O-])c(C)c(C)cc2[nH]1	6	9	17	1	11	nt
COc1ccc(-c2csc(NC3=NCCCCC3)n2)cc1	30	27	31	32	16	nt
Cc1cc(C)cc(C(=O)N2CC(C)OC(C)C2)c1 (stereo not given)	6	0	13	nt	7	nt
